# Source: paper PMC7862700, “An all-to-all approach to the identification of sequence-specific readers for epigenetic DNA modifications on cytosine”
# Tests used:
# Assay in all cases: DAPPL (digital affinity profiling via proximity ligation, sequencing); 10 mM Tris-HCl pH 7.5, 50 mM NaCl, 1 mM DTT, 4% glycerol, room temperature, 30 min; GST-TFs on glutathione beads, 16-mer random dsDNA library, 0.1% formaldehyde crosslink after washing; high values mean tight binding
# FLI1 = biological target: T1, FLI1 (Homo sapiens, UniProt Q01543 1-452); conditions: protein: recombinant; tags: N-terminal GST; dsDNA, one strand shown
# T1 sequence: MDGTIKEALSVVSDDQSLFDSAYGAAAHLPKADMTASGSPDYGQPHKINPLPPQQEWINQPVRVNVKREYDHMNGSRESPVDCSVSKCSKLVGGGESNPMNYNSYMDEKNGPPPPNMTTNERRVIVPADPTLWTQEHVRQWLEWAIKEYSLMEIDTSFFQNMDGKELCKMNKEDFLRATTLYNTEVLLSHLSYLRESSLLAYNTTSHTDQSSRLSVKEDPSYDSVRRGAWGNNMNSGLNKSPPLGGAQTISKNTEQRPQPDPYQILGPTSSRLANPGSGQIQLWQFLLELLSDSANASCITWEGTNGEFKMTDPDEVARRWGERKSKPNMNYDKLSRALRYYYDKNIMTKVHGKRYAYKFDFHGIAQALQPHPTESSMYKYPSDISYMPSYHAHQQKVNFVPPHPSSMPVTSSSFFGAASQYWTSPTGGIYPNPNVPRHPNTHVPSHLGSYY
# In short: (§1)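 Binding signal is defined as a hexamer's read frequency for one factor over its frequency for the tag-only sample. To obtain reads, GST-fused human transcription factors were expressed in yeast, captured on glutathione beads, barcoded with DNA and pooled with that sample. Pools met 200 nmole of a 16-mer random double-stranded DNA library in Tris/NaCl/DTT/glycerol buffer for 30 min at room temperature before washing, 0.1% formaldehyde crosslinking, proximity ligation (BsaI/T4 ligase, 1 h, 37 °C), PCR and Illumina NextSeq500 sequencing.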
# ELK1 = biological target: T2, ELK1 (Homo sapiens, UniProt P19419 1-428); conditions: protein: recombinant; tags: N-terminal GST; dsDNA, one strand shown
# T2 sequence: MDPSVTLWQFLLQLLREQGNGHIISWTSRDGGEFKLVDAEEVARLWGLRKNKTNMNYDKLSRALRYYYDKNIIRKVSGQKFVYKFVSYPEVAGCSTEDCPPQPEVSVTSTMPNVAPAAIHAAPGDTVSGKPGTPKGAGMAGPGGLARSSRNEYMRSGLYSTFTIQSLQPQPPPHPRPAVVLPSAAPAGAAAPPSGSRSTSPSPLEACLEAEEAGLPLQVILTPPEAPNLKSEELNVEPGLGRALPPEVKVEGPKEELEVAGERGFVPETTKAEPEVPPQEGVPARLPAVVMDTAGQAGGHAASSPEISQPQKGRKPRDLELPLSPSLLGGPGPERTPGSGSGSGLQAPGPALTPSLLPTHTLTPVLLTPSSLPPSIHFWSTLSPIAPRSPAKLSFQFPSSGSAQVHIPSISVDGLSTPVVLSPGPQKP
# In short: as §1
# GABPA = biological target: T3, GABPA (Homo sapiens, UniProt Q06546 1-454); conditions: protein: recombinant; tags: N-terminal GST; dsDNA, one strand shown
# T3 sequence: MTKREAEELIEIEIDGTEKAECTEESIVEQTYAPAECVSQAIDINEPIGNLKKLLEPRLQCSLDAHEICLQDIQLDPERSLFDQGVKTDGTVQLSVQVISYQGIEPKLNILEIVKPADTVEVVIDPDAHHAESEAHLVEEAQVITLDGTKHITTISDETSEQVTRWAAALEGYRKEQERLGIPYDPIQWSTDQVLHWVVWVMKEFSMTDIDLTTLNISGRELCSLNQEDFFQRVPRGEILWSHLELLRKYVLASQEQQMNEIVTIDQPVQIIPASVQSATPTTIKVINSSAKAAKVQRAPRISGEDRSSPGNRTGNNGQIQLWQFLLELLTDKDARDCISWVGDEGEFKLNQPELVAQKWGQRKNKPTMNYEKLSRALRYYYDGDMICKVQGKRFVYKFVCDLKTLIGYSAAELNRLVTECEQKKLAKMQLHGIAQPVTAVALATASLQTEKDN
# In short: as §1
# ERG = biological target: T4, ERG (Homo sapiens, UniProt P11308 1-479); conditions: protein: recombinant; tags: N-terminal GST; dsDNA, one strand shown
# T4 sequence: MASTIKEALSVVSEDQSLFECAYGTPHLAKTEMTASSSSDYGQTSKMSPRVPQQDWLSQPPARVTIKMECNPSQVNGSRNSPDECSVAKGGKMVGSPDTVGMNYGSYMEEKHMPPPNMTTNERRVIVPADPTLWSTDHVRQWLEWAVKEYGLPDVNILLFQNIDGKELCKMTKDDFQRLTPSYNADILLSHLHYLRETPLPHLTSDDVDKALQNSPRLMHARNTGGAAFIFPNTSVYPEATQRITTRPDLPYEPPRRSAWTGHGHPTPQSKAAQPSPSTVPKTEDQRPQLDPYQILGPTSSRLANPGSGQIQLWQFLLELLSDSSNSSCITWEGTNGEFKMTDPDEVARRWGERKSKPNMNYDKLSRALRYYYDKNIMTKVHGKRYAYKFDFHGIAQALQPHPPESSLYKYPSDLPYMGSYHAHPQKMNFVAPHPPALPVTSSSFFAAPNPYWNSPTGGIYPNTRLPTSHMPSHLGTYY
# In short: as §1
# ELF1 = ELF1 (Homo sapiens, UniProt P32519 1-619); conditions: protein: recombinant; tags: N-terminal GST; dsDNA, one strand shown
# In short: as §1
# EHF = biological target: T5, EHF (Homo sapiens, UniProt Q9NZC4 1-300); conditions: protein: recombinant; tags: N-terminal GST; dsDNA, one strand shown
# T5 sequence: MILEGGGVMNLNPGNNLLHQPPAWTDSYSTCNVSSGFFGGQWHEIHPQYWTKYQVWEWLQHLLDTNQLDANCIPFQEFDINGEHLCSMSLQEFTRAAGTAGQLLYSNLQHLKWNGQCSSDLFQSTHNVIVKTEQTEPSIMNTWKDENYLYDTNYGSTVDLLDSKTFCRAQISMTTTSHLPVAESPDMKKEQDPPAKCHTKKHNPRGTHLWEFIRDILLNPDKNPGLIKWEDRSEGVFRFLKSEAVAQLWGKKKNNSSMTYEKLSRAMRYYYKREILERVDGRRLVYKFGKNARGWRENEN
# In short: as §1
# SPI1 = SPI1 (Homo sapiens, UniProt P17947 1-270); conditions: protein: recombinant; tags: N-terminal GST; dsDNA, one strand shown
# In short: as §1
# SPIB = SPIB (Homo sapiens, UniProt Q01892 1-262); conditions: protein: recombinant; tags: N-terminal GST; dsDNA, one strand shown
# In short: as §1
# ELK3 = biological target: T6, ELK3 (Homo sapiens, UniProt P41970 1-407); conditions: protein: recombinant; tags: N-terminal GST; dsDNA, one strand shown
# T6 sequence: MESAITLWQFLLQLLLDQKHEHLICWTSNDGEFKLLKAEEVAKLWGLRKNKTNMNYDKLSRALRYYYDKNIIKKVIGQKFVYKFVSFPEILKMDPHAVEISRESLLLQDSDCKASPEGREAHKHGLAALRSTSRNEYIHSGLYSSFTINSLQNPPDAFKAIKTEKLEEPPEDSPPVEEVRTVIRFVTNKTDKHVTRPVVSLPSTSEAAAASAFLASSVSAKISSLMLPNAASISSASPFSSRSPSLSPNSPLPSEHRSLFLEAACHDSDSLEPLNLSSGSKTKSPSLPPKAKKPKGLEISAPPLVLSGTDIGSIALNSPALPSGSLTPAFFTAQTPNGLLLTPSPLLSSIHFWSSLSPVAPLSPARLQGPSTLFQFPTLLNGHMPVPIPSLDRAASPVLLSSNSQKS
# In short: as §1
# FEV = biological target: T7, FEV (Homo sapiens, UniProt Q99581 1-238); conditions: protein: recombinant; tags: N-terminal GST; dsDNA, one strand shown
# T7 sequence: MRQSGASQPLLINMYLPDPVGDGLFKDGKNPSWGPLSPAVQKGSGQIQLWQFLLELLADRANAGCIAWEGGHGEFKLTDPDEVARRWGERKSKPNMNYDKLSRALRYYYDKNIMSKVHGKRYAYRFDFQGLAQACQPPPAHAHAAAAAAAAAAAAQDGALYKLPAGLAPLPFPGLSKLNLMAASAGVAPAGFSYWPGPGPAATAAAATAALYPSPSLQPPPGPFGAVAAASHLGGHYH
# In short: as §1
# ETV5 = ETV5 (Homo sapiens, UniProt P41161 1-510); conditions: protein: recombinant; tags: N-terminal GST; dsDNA, one strand shown
# In short: as §1
# HSF1 = HSF1 (Homo sapiens, UniProt Q00613 1-529); conditions: protein: recombinant; tags: N-terminal GST; chain copies: 3; dsDNA, one strand shown
# In short: as §1
# SPIC = biological target: T8, SPIC (Homo sapiens, UniProt Q8N5J4 1-248); conditions: protein: recombinant; tags: N-terminal GST; dsDNA, one strand shown
# T8 sequence: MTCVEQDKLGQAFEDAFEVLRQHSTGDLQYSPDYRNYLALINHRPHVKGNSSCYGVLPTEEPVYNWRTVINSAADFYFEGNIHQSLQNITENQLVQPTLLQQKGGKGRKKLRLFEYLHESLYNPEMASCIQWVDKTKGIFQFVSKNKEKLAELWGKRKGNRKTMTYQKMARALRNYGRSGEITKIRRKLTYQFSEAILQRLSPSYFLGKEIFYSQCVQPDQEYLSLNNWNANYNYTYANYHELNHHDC
# In short: as §1
# ELF4 = ELF4 (Homo sapiens, UniProt Q99607 1-663); conditions: protein: recombinant; tags: N-terminal GST; dsDNA, one strand shown
# In short: as §1
# ELK4 = biological target: T9, ELK4 (Homo sapiens, UniProt P28324-2 1-405); conditions: protein: recombinant; tags: N-terminal GST; dsDNA, one strand shown
# T9 sequence: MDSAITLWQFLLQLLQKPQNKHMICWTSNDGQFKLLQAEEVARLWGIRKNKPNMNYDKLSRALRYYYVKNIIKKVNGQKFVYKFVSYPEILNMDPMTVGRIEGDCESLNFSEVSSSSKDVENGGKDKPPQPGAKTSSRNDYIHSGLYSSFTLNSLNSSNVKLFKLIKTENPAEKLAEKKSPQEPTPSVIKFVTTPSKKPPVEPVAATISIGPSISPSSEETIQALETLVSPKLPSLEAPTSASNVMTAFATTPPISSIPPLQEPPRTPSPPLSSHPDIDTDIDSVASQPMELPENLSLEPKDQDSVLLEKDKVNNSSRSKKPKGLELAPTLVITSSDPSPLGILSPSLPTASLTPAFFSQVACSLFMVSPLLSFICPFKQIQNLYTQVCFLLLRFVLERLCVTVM
# In short: as §1
# ETV2 = biological target: T10, ETV2 (Homo sapiens, UniProt O00321 1-342); conditions: protein: recombinant; tags: N-terminal GST; dsDNA, one strand shown
# T10 sequence: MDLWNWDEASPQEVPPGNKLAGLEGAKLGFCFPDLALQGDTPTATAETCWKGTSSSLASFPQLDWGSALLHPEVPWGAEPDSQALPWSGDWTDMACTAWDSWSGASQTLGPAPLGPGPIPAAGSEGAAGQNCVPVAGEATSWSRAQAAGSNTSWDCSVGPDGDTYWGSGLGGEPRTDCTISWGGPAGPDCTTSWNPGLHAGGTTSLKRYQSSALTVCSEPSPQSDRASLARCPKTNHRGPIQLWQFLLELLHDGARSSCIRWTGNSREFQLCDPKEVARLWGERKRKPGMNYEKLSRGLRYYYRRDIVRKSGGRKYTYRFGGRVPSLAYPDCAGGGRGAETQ
# In short: as §1
# ELF3 = biological target: T11, ELF3 (Homo sapiens, UniProt P78545 1-371); conditions: protein: recombinant; tags: N-terminal GST; dsDNA, one strand shown
# T11 sequence: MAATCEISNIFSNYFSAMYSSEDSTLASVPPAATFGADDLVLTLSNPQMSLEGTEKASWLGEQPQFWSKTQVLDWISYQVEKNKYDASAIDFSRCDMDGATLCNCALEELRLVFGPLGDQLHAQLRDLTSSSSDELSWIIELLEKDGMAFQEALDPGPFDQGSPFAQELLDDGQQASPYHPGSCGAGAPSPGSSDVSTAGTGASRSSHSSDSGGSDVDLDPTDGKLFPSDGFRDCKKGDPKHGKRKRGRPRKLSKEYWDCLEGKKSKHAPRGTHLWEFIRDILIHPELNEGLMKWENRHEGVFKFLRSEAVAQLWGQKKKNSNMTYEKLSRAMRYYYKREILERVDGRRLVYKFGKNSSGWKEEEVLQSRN
# In short: as §1
# CRX = CRX (Homo sapiens, UniProt O43186 1-299); conditions: protein: recombinant; tags: N-terminal GST; dsDNA, one strand shown
# In short: as §1
# ETV1 = ETV1 (Homo sapiens, UniProt P50549 1-477); conditions: protein: recombinant; tags: N-terminal GST; dsDNA, one strand shown
# In short: as §1
# Sequence of HSF1 (Q00613 whole entry): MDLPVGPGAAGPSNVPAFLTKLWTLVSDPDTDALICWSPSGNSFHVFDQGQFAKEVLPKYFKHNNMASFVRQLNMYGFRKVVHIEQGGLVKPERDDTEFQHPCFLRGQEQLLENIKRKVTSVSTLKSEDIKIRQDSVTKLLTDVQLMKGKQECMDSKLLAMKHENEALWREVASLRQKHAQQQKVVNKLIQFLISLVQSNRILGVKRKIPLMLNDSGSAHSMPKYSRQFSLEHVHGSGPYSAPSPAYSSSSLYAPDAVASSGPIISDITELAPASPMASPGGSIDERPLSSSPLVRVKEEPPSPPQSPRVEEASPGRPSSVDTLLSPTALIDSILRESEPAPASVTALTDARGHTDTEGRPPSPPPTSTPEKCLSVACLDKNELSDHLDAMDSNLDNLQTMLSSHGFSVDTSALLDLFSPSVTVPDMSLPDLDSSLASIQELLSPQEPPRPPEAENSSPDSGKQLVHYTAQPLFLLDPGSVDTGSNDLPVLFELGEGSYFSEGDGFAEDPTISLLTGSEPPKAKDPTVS
# Sequence of ETV5 (P41161 whole entry): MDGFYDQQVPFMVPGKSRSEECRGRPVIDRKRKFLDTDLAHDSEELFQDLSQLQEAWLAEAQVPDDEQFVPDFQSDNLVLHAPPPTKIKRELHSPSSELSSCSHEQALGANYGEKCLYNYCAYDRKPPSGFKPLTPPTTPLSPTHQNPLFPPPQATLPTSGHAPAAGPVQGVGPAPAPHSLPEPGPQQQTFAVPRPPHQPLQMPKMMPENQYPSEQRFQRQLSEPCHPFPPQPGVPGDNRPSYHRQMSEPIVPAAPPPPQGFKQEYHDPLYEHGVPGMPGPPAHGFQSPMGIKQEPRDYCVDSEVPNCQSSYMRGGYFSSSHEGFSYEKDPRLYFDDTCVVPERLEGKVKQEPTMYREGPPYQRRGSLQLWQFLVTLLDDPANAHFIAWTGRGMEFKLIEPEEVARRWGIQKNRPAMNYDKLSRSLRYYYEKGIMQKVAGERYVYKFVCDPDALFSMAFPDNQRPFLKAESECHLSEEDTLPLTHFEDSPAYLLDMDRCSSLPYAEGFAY
# Sequence of SPIB (Q01892 whole entry): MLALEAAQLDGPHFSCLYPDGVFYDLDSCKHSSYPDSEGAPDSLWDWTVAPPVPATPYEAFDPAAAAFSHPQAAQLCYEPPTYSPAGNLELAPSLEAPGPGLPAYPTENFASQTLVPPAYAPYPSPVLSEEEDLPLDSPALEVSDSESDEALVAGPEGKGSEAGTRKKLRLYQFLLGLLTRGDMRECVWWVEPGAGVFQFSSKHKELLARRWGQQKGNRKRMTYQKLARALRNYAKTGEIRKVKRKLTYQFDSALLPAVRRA
# Sequence of ETV1 (P50549 whole entry): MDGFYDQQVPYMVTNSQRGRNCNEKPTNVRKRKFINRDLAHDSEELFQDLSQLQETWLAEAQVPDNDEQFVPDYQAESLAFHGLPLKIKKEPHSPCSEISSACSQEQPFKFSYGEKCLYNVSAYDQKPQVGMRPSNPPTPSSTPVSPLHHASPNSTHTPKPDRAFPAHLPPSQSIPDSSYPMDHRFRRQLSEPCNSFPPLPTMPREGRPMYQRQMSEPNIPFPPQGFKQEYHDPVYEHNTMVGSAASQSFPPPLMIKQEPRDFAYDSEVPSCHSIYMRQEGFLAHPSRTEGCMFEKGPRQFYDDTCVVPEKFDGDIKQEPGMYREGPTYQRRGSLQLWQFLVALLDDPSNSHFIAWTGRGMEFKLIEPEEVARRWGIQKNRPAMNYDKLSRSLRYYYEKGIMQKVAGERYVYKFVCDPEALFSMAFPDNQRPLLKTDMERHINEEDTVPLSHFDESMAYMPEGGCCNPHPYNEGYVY
# Sequence of ELF4 (Q99607 whole entry): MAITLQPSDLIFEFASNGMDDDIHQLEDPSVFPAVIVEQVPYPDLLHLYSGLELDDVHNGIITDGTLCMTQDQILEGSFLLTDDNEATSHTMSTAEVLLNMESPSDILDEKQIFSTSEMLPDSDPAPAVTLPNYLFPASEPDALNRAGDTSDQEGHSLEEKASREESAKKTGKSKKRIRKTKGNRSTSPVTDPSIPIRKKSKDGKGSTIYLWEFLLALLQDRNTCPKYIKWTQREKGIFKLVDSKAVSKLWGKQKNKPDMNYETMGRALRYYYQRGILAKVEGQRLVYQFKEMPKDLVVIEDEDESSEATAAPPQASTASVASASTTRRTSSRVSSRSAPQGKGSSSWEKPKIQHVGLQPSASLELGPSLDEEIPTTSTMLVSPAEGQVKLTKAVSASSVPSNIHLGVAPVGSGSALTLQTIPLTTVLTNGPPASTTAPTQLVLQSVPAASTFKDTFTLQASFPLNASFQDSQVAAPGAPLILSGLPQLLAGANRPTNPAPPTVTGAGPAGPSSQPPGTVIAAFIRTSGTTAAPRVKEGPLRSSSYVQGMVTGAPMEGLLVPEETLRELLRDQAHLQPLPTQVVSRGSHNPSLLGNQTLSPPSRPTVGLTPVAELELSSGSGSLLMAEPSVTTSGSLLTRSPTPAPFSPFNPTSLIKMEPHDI
# Sequence of CRX (O43186 whole entry): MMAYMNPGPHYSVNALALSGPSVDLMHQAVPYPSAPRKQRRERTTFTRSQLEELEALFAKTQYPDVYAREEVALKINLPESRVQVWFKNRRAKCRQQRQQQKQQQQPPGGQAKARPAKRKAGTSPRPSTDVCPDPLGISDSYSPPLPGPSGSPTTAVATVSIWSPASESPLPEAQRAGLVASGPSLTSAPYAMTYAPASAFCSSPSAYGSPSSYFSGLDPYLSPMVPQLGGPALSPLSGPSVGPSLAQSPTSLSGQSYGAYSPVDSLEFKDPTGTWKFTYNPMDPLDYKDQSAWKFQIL
# Sequence of ELF1 (P32519 whole entry): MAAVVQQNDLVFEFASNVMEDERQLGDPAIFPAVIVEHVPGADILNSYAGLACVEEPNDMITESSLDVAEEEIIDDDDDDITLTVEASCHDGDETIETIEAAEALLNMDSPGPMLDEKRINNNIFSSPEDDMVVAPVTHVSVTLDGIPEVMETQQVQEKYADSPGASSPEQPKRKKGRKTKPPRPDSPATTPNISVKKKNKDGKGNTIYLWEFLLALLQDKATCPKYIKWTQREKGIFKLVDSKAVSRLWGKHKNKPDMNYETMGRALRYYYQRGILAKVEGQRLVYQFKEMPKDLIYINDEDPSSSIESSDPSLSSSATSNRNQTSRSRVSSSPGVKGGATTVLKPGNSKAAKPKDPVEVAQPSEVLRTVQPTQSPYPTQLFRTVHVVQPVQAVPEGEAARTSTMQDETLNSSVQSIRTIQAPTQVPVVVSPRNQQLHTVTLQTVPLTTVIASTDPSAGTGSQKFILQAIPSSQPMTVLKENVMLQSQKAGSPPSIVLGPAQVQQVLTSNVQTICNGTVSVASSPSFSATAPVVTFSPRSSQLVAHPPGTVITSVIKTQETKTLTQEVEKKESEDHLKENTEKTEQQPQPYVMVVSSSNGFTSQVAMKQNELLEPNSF
sequence,measurement,setting,value
ACTTCC,binding signal,FLI1,"7.89 fold enrichment (6-mer frequency, TF over GST control)"
same,binding signal,ELK1,"8.92 fold enrichment (6-mer frequency, TF over GST control)"
same,binding signal,GABPA,"7.33 fold enrichment (6-mer frequency, TF over GST control)"
same,binding signal,ERG,"10 fold enrichment (6-mer frequency, TF over GST control)"
same,binding signal,ELF1,"7.99 fold enrichment (6-mer frequency, TF over GST control)"
same,binding signal,EHF,"8.81 fold enrichment (6-mer frequency, TF over GST control)"
same,binding signal,SPI1,"12.7 fold enrichment (6-mer frequency, TF over GST control)"
same,binding signal,SPIB,"8.52 fold enrichment (6-mer frequency, TF over GST control)"
same,binding signal,ELK3,"9.72 fold enrichment (6-mer frequency, TF over GST control)"
same,binding signal,FEV,"12.4 fold enrichment (6-mer frequency, TF over GST control)"
same,binding signal,ETV5,"8.86 fold enrichment (6-mer frequency, TF over GST control)"
same,binding signal,HSF1,"1.55 fold enrichment (6-mer frequency, TF over GST control)"
same,binding signal,SPIC,"8.15 fold enrichment (6-mer frequency, TF over GST control)"
same,binding signal,ELF4,"7.63 fold enrichment (6-mer frequency, TF over GST control)"
same,binding signal,ELK4,"6.63 fold enrichment (6-mer frequency, TF over GST control)"
same,binding signal,ETV2,"8.23 fold enrichment (6-mer frequency, TF over GST control)"
same,binding signal,ELF3,"7.67 fold enrichment (6-mer frequency, TF over GST control)"
same,binding signal,CRX,"1.21 fold enrichment (6-mer frequency, TF over GST control)"
same,binding signal,ETV1,"8.66 fold enrichment (6-mer frequency, TF over GST control)"
